ALOX12 inhib – inhibitors of human 12-lipoxygenase (ALOX12) | purified 12-hLO, xylenol orange hydroperoxide absorbance | Potency, µM (series often up to 57.1 µM), actives largely listed as inhibitors | hit rate 0.12% among 150,000; also: nearly all actives have a fitted effect of over 55% in size
Target sequence (P18054 whole entry, looked up): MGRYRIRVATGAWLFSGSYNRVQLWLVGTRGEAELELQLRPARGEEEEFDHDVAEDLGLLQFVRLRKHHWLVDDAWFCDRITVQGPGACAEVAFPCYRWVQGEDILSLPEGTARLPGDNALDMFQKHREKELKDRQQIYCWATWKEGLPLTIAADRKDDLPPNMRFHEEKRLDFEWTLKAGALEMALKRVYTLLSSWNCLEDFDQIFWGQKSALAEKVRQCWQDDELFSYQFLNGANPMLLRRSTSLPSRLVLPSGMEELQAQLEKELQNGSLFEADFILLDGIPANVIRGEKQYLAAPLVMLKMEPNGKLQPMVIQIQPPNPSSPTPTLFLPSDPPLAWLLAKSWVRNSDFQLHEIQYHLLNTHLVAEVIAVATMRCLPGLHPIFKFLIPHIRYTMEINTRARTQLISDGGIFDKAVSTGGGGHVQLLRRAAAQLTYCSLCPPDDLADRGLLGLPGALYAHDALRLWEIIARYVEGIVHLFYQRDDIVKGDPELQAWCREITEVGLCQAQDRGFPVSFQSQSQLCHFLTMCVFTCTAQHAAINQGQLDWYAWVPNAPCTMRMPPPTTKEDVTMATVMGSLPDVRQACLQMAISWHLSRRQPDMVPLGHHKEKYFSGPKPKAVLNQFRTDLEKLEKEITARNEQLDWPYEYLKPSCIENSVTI
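Purified human 12hLO (150 nM), preincubated 15 min with compound, then 40 uM arachidonic acid for 30 min, room temperature, Hepes pH 7.0 with 0.01% Triton X-100. Hydroperoxide detected by ferrous iron/xylenol orange; 573/405 nm absorbance ratio gives reaction progress.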
HPGD inh – blocks human HPGD enzyme activity; Potency, µM, actives largely listed as inhibitors; P15428; purified HPGD, NADH fluorescence kinetic, PGE2 substrate; hit rate 4.3% among 150,000; active = well fitted inhibition curve with a large enough effect, not every such curve was filed as active; inconclusive = small, poorly fitted or top-dose-only effect, or another doubt; inactive = no such curve, though single readings can be large or run the other way
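NADH formation kinetics: reaction with 30 uM PGE2 and 1 mM NAD+ (final), 20 nM enzyme, Tris-HCl pH 8 with Tween 20, after 15 min compound preincubation at room temperature. Fluorescence change, last versus first of five reads.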
IMPase cell inh – IMPase inhibition in cells. P97697. CHO-M1 cells, IP1 accumulation, HTRF TR-FRET ratio. inhibition (IP1 accumulation), % at 46.1 µM. 120,000 tested, under 10 active. AID 901; active = well fitted curve in the direction sought with a large enough effect in the signal ratio, not every such curve was filed as active; inconclusive = small, poorly fitted or top-dose-only effect, or a change in a side signal; inactive = no such curve, though single readings can be large or run the other way; the % refers to the signal ratio;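 also: cells stimulated with carbachol in lithium chloride buffer; higher means more IMPase inhibition seen as more IP1 and lower FRET ratio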
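Seeded CHO-M1 cells were dosed with compound at up to 46 uM, stimulated with carbachol for 30 min, then lysed in IP-One detection reagents. Higher IP1 lowers the TR-FRET signal.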
ALDH1A1 block – inhibitors of human aldehyde dehydrogenase 1A1. Purified ALDH1A1, NADH fluorescence, propionaldehyde substrate. hit rate 7.3% among 220,000. AID 1030. Potency, µM (series often up to 75.3 µM), actives largely listed as inhibitors. P00352; active = well fitted inhibition curve with a large enough effect, not every such curve was filed as active; inconclusive = small, poorly fitted or top-dose-only effect, or another doubt; inactive = no such curve, though single readings can be large or run the other way
NPSR antag – antagonists of human neuropeptide S receptor cAMP signaling. Q6W5P4. CHO-NPSR cells, cAMP TR-FRET, antagonist mode. Potency, µM (top dose mostly 38.3 µM), usual class: inhibitors. hit rate 1% among 220,000. AID 1461; also: nearly all actives have a fitted effect of over 50% in size
IMPase Li inh – cell-permeable IMPase inhibitors with lithium potentiation; CHO-M1 cells, IP1 TR-FRET (IP-One), carbachol + lithium; Potency, µM (highest dose often 59.4 µM), actives largely listed as inhibitors; hit rate 0.35% among 210,000; AID 1457;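 also: IP1 builds up when IMPase is blocked and the TR-FRET signal falls; nearly all actives have a fitted effect of over 50% in size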
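IP1 accumulation measured by competitive TR-FRET in lysed CHO-M1 cells after 30 min compound exposure at 37C, with a small lithium addition to potentiate weak responses. Hill-equation AC50 from ratio and donor-channel data.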
A number is an active result; i = inactive; ? = inconclusive; nt = no result shown; [ ] = remark or other dose. Compounds with a hit are over-represented: about 8.9% of the library has one in this group of screens. Unless noted, calls follow the shape of the dose curve; as a rule, active = well fitted curve in the direction sought with a large enough effect; inconclusive = small, poorly fitted or top-dose-only effect, or another doubt; inactive = no such curve, though single readings can be large; an effect the other way counts as inactive or inconclusive.

SMILES | ALOX12 inhib | HPGD inh | IMPase cell inh | ALDH1A1 block | NPSR antag | IMPase Li inh
COc1ccc(S(=O)(=O)N2CCCCC2)cc1NS(=O)(=O)c1cc(Cl)ccc1Cl | i | i | nt | 2.24µM | i | i
COc1ccc(CC(=O)NCc2cn3ccsc3n2)cc1 | i | i | i | i | i | i
Cn1c(CCNC(=O)c2cccs2)nnc1SCC(=O)N1CCN(c2ccccc2)CC1 | i | i | i | 28µM | i | i
COc1ccc(OC)c(N2C(N)=NC(N)=NC23CCCC3)c1 | i | nt | i | 22.4µM | i | nt
COc1cc(/C=C/C(=O)c2ccc(Cl)s2)cc(OC)c1O | ? | i | i | ? | 10µM | i
CCOC(=O)C1=C(NC#N)OC(C)=C(C)C1c1ccc(O)cc1 (stereo unspecified) | i | i | i | 22µM | i | i
Cc1ccnc(NC(c2ccsc2)c2ccc3ccc(C)nc3c2O)c1 (stereo unspecified) | nt | nt | nt | 25.1µM | i | i
Cn1c(=O)[nH]c(=O)c2c1nc(N1CCCC1)n2CCCSc1nc2ccccc2o1 | i | 28µM | i | i | i | i
CCOc1ccc2c(c1)c1nnc(SCC(=O)N3CCCCC3C)nc1n2C (stereo unspecified) | i | 16µM | i | 13µM | ? | i
Cn1cc(C=C2C(=O)CC(C)(C)CC2=O)c2ccccc21 | i | i | i | 1.26µM | i | i
Oc1ccc2c(c1)C1CCCC1(N1CCOCC1)O2 (stereo unspecified) | i | ? | i | 17.8µM | i | i
Cc1ccc(Cl)cc1NC(=O)CN1C(=O)c2cccc3cccc1c23 | nt | nt | i | nt | nt | nt
CCOC(=O)C1CCN(C(=O)c2ccc(Br)o2)CC1 | i | i | i | 3.16µM | i | i
COc1ccc(Cn2c(SCc3ccccc3C)nc3cc(OC)c(OC)cc3c2=N)cc1 | i | i | i | ? | ? | i
CC(=O)c1ccc(Sc2ccc(C(C)=O)cc2)cc1 | i | 18µM | nt | i | i | i
CCNc1nc(N2CCCCC2)nc(-n2nnc(C(=O)OCC)c2C)n1 | i | i | i | ? | i | i
COc1ccc(N2C(=O)CC(N3CCN(c4nc5ccccc5s4)CC3)C2=O)cc1 (stereo unspecified) | i | i | ? | 25.1µM | i | i
CCC1Oc2ccc(C)cc2N(Cc2cccc(C)c2)C1=O (stereo unspecified) | i | i | i | i | ? | i
COCCN=C1Sc2nc3ccc(C)cc3cc2CN1Cc1ccco1 | i | i | i | 25µM | ? | i
COc1cc(/C=N/NC(=O)c2ccc(O)cc2)ccc1Oc1ccc([N+](=O)[O-])cn1 | i | 22µM | ? | i | i | i
COc1ccc(/C=C2/N=C(SC)NC2=O)cc1OC | nt | nt | nt | i | i | nt
Cn1c(=O)[nH]c(=O)c2c1nc(Br)n2CCCSc1nc2ccccc2o1 | i | 22µM | i | ? | i | i
Cc1cc(=O)oc2cc(O)cc(O)c12 | i | ? | nt | ? | nt | i
COCCn1c(=O)c(CCc2ccccc2)nc2cnc(Oc3ccccc3)nc21 | nt | nt | nt | ? | nt | i
O=[N+]([O-])c1cccc(CNC2CCCCCC2)c1 | nt | nt | nt | i | i | i
SMILES | ALOX12 inhib | HPGD inh | IMPase cell inh | ALDH1A1 block | NPSR antag | IMPase Li inh
CS(=O)Cc1cc(Sc2ccccc2)nc(-c2cccnc2)n1 (stereo unspecified) | nt | nt | nt | ? | i | i
COc1ccc(OC)c(N/C(=N/c2nc(C)cc(C)n2)NC(C)=O)c1 | nt | nt | nt | nt | i | nt
O=C(NCc1cccnc1)/C(=C\c1ccc(-c2cccc(Cl)c2)o1)S(=O)(=O)c1ccccc1 | i | i | i | ? | ? | i
COC(=O)CSc1nnc(-c2ccc(S(=O)(=O)NCc3cccs3)cc2)o1 | i | i | i | i | i | i
Cc1ccc(CN2CCN(Cc3cnc(C)s3)CC2CCO)cc1 (stereo unspecified) | nt | nt | nt | i | i | i
Cc1ccc(NC(=O)C(NC2CCCc3ccccc32)c2ccccc2)cc1Cl (stereo unspecified) | i | i | nt | 14µM | i | i
COc1ccc(N(C(=O)c2cccnc2)S(=O)(=O)c2cccc([N+](=O)[O-])c2)cc1 | nt | nt | nt | i | i | i
O=C(Nc1ccccc1)OCc1cnc(Cl)s1 | nt | nt | nt | i | i | i
Cc1ccc(C(=O)c2cc(C)sc2NC(=O)CN2CCN(C(=O)c3ccco3)CC2)cc1 | i | nt | i | 25.1µM | ? | nt
CC(C)N(CCNCC(O)COc1ccc(C(C)(C)c2ccccc2)cc1)C(C)C (stereo unspecified) | nt | nt | nt | ? | i | i
CC(C(=O)N1CCN(c2ccc([N+](=O)[O-])cc2)CC1)N1C(=O)C2CC=CCC2C1=O (stereo unspecified) | nt | nt | nt | i | i | i
NC(=O)SCC(=O)Nc1cccc(Cl)c1 | i | i | i | 0.6µM | i | i
CC1Cc2ccccc2N1C(=O)CSc1nnnn1C(C)C (stereo unspecified) | i | i | i | 28.2µM | i | i
NN(CC(=O)O)CC(=O)O | i[11.4 µM] | i | nt | i[13.5 µM] | nt | i
COc1cc(NC(=O)CSc2nnc(C)s2)cc(OC)c1 | i | i | i | i | i | i
Cc1cc2c(C)ccc(C)c2nc1SCC(=O)c1cccs1 | i | i | ? | i | i | i
Cc1nn(-c2ccccc2)c(C)c1C(=O)OCC(=O)NCc1ccco1 | i | i | i | 22.4µM | i | i
O=C(CSc1nc2ccccc2c(=O)n1-c1ccccc1)NCc1ccco1 | i | i | i | 4.5µM | i | ?
Cc1ccc(S(=O)(=O)N(C)Cc2ccc(C(=O)NN=C(CC(C)C)CC(C)C)cc2)cc1 | i | i | nt | 7.1µM | i | i
COc1ccc(C(=O)N2CCC[C@@]3(CCN(Cc4ccccc4)C3)C2)cc1 | i | ? | nt | ? | nt | i
S=c1[nH]cc(Cc2ccccc2)s1 | i | 20µM | nt | 10µM | i | i
Cc1ccc(C(=O)Nc2ccccc2-c2ccccc2)cc1[N+](=O)[O-] | i | i | ? | 17.8µM | i | i
Cc1sc2ncnc(SCc3ccc(C(=O)O)cc3)c2c1C | nt | nt | nt | 40µM | i | i
C/C(=N\Nc1ccc(F)cc1F)c1ccc(N2CCOCC2)cc1 | nt | nt | nt | 16µM | i | i
CC(=O)Nc1sc2c(c1C#N)CCCC2 | i | i | i | i | i | i
O=C1CC(=O)N(CCNc2ncc(C(F)(F)F)cc2Cl)C(=O)N1 | i | i | i | i | i | i
O=C(Cn1nc(Cc2cccnc2)c2ccccc2c1=O)N1CCN(c2ccccn2)CC1 | i | i | i | i | i | i
CC(C)CCn1c(O)c(N=Nc2ccccn2)c2ccccc21 | i | i | nt | 0.35µM | i | i
Cn1nc(-c2ccccc2)c(N2CCCCC2)cc1=O | nt | nt | nt | 28µM | i | i

Compound activity (PubChem)
